# The list is not random: actives were taken first. Their share in the collection is about 11%.
# HPGD block: qHTS Assay for Inhibitors of HPGD (15-Hydroxyprostaglandin Dehydrogenase); 15-hydroxyprostaglandin dehydrogenase [NAD(+)] (Homo sapiens), P15428; purified HPGD, NADH fluorescence kinetic, PGE2 substrate; Potency, µM, for inactives: at the top dose activity change, negative = inhibition, most hits filed as inhibitors; 4.3% of 150,000 active; further: potency means the concentration at half of the fitted maximal effect
#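 20 nM HPGD preincubated 15 min at room temperature with compound in 50 mM Tris-HCl pH 8, 0.01% Tween 20. Started with 1 mM NAD+ and 30 uM prostaglandin E2; NADH fluorescence (360/450 nm) read 5 times over 30-s intervals, last minus first.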
# PNC inhibitor: High Content Assay for Compounds that inhibit the Assembly of the Perinucleolar Compartment. PC3M PTB-GFP, PNC prevalence imaging, 16 h; active compounds read low. 3.1% of 140,000 active. activity change (PNC), negative = inhibition, % at 10 µM;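 active means readout at or below -70, meaning at least 70% loss of cells showing the perinucleolar compartment, a nuclear body marking cancer cells; inconclusive means readout between -30 and a set limit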;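 further: plate controls were DMSO wells for no effect and camptothecin positive control wells for full effect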
#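 Compounds are pinned in duplicate onto adhered PC3M cells stably expressing GFP-tagged PTB and incubated 16 h at 37 C. Cells are then fixed, nuclei stained with Hoechst, and PNC-positive cells counted.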
# ALDH1A1 inh: qHTS Assay for Inhibitors of Aldehyde Dehydrogenase 1 (ALDH1A1); Purified ALDH1A1, NADH fluorescence, propionaldehyde substrate; 7.3% of 220,000 active; Potency, µM (series often up to 75.3 µM), for the others: at the top dose activity, negative = inhibition, hits mostly inhibitors;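 further: potency means the concentration at half of the fitted maximal effect; plate controls were no enzyme wells and a reference inhibitor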
# Target sequence (P00352 whole entry, looked up): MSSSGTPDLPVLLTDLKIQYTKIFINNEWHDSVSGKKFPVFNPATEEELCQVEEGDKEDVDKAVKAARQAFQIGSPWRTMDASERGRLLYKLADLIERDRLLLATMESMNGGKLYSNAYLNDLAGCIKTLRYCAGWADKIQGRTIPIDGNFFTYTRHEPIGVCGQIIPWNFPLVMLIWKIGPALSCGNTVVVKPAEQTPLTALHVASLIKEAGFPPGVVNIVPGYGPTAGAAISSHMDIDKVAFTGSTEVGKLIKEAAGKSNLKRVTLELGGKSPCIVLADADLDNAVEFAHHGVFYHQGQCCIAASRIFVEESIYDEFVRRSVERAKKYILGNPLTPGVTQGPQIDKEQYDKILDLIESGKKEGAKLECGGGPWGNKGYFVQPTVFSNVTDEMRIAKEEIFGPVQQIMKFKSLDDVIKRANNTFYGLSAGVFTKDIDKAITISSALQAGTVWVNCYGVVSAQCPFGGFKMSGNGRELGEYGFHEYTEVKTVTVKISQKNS
# KDM4E inh: qHTS Assay for Inhibitors of Human Jumonji Domain Containing 2E (JMJD2E). Lysine-specific demethylase 4E (Homo sapiens), B2RXH2. JMJD2E catalytic domain, FDH-coupled NADH fluorescence (FDH is formaldehyde dehydrogenase). Potency, µM (doses to about 57.1 µM), for inactives: top-dose activity change, negative = inhibition, actives largely listed as inhibitors. 1.6% of 230,000 active;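 further: potency means the concentration at half of the fitted maximal effect; 0% = wells with enzyme and -100% = buffer wells without enzyme; nearly all actives have a fitted effect of over 50% in size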
# Starred values were filed as active, the others as inactive; ? = inconclusive; . = no result shown; ! = repeats disagree; [ ] = another dose, or the depositor's remark. Unless noted, the call rests on the fitted dose curve; in most records, active means well fitted inhibition curve with a large enough effect (not every such curve was filed as active); inconclusive means small, poorly fitted or top-dose-only effect, or another doubt; inactive means no such curve, though single readings can be large or run the other way. Unless noted, on the % scale 0 is the no-effect control and ±100 the full control effect.
SMILES,HPGD block,PNC inhibitor,ALDH1A1 inh,KDM4E inh
N#CC(C#N)=C1C=C2C=C(N3CCCCCC3)CCC2CC1 (configuration not stated),-11%,-134*,?,-16%
O=C(CSc1nc2ccccc2s1)c1sc2sc3ccccc3[n+]2c1O,?,.,-8%[13.5 µM],.
CCCCn1cnc2c(SC)ncnc21,-10%,.,-4%[13.5 µM],.
Clc1ccc(Cc2nn3c(Cn4nnc5ccccc54)nnc3s2)cc1,22µM*,?,22µM*,4%
Cc1ccccc1C(=O)c1c[nH]c(C(=O)N=CN(C)C)c1,.,.,?,-4%
O=C(CNS(=O)(=O)c1cccc2nsnc12)NC1CCCCC1,-13%,-111*,3%,-1%
COc1ccc(C2=NCC(CSc3nccc(=O)[nH]3)S2)cc1 (configuration not stated),14µM*,-12,?,15%
Cc1ccc2c(c1)C(N1CCN(C)CC1)=Nc1cccnc1N2,-16%,.,-2%,2%
Brc1ccc(C2=CSC3=NCCN23)cc1,.,.,2%,-17%
CC1(C)CC(=O)C2=C(C1)OC1=C(C2)C(=O)CC(C)(C)C1,-18%,22,18µM*,1%
O=C(CN1C(=O)NC2(CCCCCC2)C1=O)N1CCC(Cc2ccccc2)CC1,0%,-13,22µM*,-2%
O=C1c2cccc(O)c2C(=O)c2c(O[C@@H]3O[C@H](CO)[C@@H](O)[C@H](O)[C@@H]3O)cccc21,-3%,.,9%[13.5 µM],.
COc1ccc(C(=S)N2CCCCCC2)cc1,16µM*,?,?,-5%
COc1cc(C)c(CNc2cccc(C)c2)cc1C,-22%,?,14µM*,-2%
Cc1noc(/C=C/c2ccco2)c1S(=O)(=O)N1CCC(C(=O)N2CCc3ccccc3C2)CC1,20µM*,36,?,-21%
Cc1ccc(C2=C(Cl)C(=O)C(c3ccc(C)cc3)=C(Cl)C2=O)cc1,2.2µM*,.,-3%[13.5 µM],.
CC(C)CCNC(=O)[C@H](CSCc1ccccc1)N1Cc2ccccc2C1=O,-1%,24,-9%,-9%
Cc1ccccc1C(=O)O/N=C(\N)c1cccc([N+](=O)[O-])c1,2.8µM*,-4,?,10%
O=C(COC(=O)C1CCN(S(=O)(=O)c2cccc3cccnc23)CC1)c1ccc([N+](=O)[O-])cc1,-6%,-26,6.3µM*,-4%
Cc1cc(C)cc(OCC(=O)OCC(=O)NCc2ccco2)c1,-6%,11,35µM*,5%
Cn1c(=NC(=O)CCl)sc2ccccc21,-12%,?,0.71µM*,-9%
CC(=O)c1cn(CC(=O)Nc2ccc(C)cc2C)c2ccccc12,-15%,?,4%,0%
Cc1cc(C)cc(OCC(=O)O/N=C(\N)c2cccnc2)c1,.,.,.,2%
Cc1cc(=O)oc2c1c(C)nn2-c1ccc(C(=O)OC(C)C)cc1,-13%,?,1.1µM*,3%
C=CCNC(=O)c1ccc(C)cc1Cl,4µM*,11,7%,2%
SMILES,HPGD block,PNC inhibitor,ALDH1A1 inh,KDM4E inh
CCOC(=O)C(NC(=O)CC)(Nc1nc2c(s1)CCCC2)C(F)(F)F (configuration not stated),-18%,181,10%,10%
O=C(NNc1ccc([N+](=O)[O-])cc1)C1CC1c1ccccc1 (configuration not stated),25µM*,23,10µM*,9%
Cc1nc(N2CCCCC2)sc1C(=O)c1cccc([N+](=O)[O-])c1,.,.,10µM*,12%
O=C(NCCC1=CCCCC1)C1CCN(S(=O)(=O)c2ccc(Br)s2)CC1,-9%,?,19µM*,5%
C[n+]1c2n(c3ccccc31)N=C(c1ccc(Br)cc1)CS2,-6%,43,18µM*,-6%
COc1ccc(C2C(C(=O)N3CCOCC3)CCC(=O)N2c2ccc(OC)cc2)cc1 (configuration not stated),-11%,?,14µM*,3%
CN(CCO)c1cc(N2CCN(C(=O)c3ccco3)CC2)c2nonc2c1[N+](=O)[O-],-18%,-30,?,0%
CN=C1N[C@H](c2ccccc2)N(c2ccccc2)S1,13µM*,.,1.3µM*,7.9µM*
CCn1c(SCC(=O)N2CCCc3ccccc32)nc2ccccc2c1=O,-26%,34,?,-1%
Cc1ccc(C)c(-n2c(N)c(C(N)=O)sc2=S)c1,?,?,-4%,-6%
CCN1C(=O)C(O)(C2COC(C)(C)CC2=O)c2ccccc21 (configuration not stated),-6%,32,?,0%
CS(=O)(=O)Nc1cccc(-c2nc(NCc3ccccc3)c3ccccc3n2)c1,.,.,25µM*,.
C=CCn1c2ccccc2n2nc(C)c(=O)nc12,?,-100*,?,?
CC(C)c1ccc2nc3sc(C(=O)N4CCc5ccccc5C4)c(N)c3cc2c1,16µM*,56,-15%,-9%
Cc1ccc(/C([O-])=C(/C(=S)NCc2ccccc2)[n+]2cccc(CO)c2)cc1[N+](=O)[O-],.,.,8.9µM*,-12%
O=C(C1CCCN(S(=O)(=O)c2ccc(Br)s2)C1)N1CCCCCC1 (configuration not stated),-11%,-3,5.6µM*,12%
Cc1ccc(C(=O)NC(=S)NCc2cccnc2)cc1C,.,.,?,7%
COc1ccccc1N1CCN(C(CNS(C)(=O)=O)c2cccnc2)CC1 (configuration not stated),.,.,10µM*,4%
CCN(CC)S(=O)(=O)c1ccc(N2CCCC2)c(NC(=O)CC(C)(C)C)c1,.,.,.,-1%
Cc1cc(N2C(=O)C3C4CCC(C4)C3C2=O)no1 (configuration not stated),.,.,1%,2%
Cc1cc2c(cc(C(=O)OCC(=O)NCc3cccs3)n2C(C)C)o1,-21%,7,19µM*,-3%
OCCC1CN(Cc2nc3ccccc3[nH]2)CCN1C1CCCC1 (configuration not stated),.,.,3%,5%
CCc1cc2c(NCC3CCCO3)ncnc2s1 (configuration not stated),14µM*,11,?,?
COC(=O)[C@@H]1CCCN1C(=O)[C@H]1C[C@@H]1[C@H](NC(=O)OCc1ccccc1)c1ccccc1,-3%,.,?,-2%
COc1ccccc1N1C(=O)CC(Sc2ncccc2C(=O)O)C1=O (configuration not stated),-8%,-100*,5%,0%
SMILES,HPGD block,PNC inhibitor,ALDH1A1 inh,KDM4E inh
Cc1ccccc1-n1c(N)c(C(=O)Nc2ccc(F)cc2)sc1=S,.,.,20µM*,7%
O=C(c1ccccc1)c1ccc(N2CCOCC2)c(NC(=O)c2ccco2)c1,-17%,0,32µM*,-1%
O=C(COC(=O)CCc1ccccc1)Nc1ccccc1OC(F)F,.,.,.,-5%
O=C(NCc1cccnc1)c1cn(-c2ccccc2)nc1-c1ccccc1,.,.,4.5µM*,3%
CCOC(=O)c1sc(NC(=O)CSc2nc(C)cc(C)n2)c(C#N)c1C,-12%,51,-5%,-21%
O=C(CSc1nc2ccccc2s1)Nc1cc(S(=O)(=O)N2CCOCC2)ccc1O,13µM*,-4,1%,-1%

# Assay outcomes (PubChem BioAssay)
